# Source: PubChem BioAssay
# Shown are actives, neighbours in structure and some others; about 2.7% of the full set was active somewhere.
# SENP8 block-1: inhibitors of human SENP8 protease; Q96LD8; 0.64% of 360,000 active; recombinant SENP8, Nedd8 substrate fluorescence; inhibition, % at 20 µM; in the data active means inhibition mostly above about 40%, no sharp cut-off; inactive means mostly below about 27%
# Target sequence (Q96LD8 whole entry, looked up): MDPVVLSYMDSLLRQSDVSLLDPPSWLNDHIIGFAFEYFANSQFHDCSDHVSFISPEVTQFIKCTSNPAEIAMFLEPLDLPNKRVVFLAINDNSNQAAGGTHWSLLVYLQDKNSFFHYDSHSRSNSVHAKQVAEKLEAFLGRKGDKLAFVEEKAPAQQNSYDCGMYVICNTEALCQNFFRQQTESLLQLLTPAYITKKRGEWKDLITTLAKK
# HSP90 inh: blocks HSP90-mediated luciferase refolding in reticulocyte lysate | inhibition, % at 5.6 µM | Rabbit reticulocyte lysate, luciferase refolding luminescence, 3 h | 0.91% of 290,000 active;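 active means inhibition above the screen-wide mean plus 3 SD, computed separately per campaign, cut at about 16% in these data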;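 further: 0% = DMSO wells and 100% = 60 µM geldanamycin wells; inhibitors lower the luminescence because luciferase stays unfolded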
# SENP8 block-2: blocks the human protease SENP8 | purified SENP8, Z-RLRGG-aminoluciferin cleavage, luminescence | Q96LD8 | 1.2% of 330,000 active | inhibition, % at 10 µM; in the data active means inhibition above about 50%
# SENP6 inh: blocks the human protease SENP6; 1.8% of 330,000 active; AID 2599; Q9GZR1; Recombinant SENP6 catalytic domain, aminoluciferin luminescence; inhibition, % at 10 µM;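 active means inhibition above about 50% at the single tested dose, limit read from the data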;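 further: plate controls were DMSO wells with enzyme for no effect and DMSO wells lacking enzyme for full effect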
# SENP7 block: inhibitors of human SENP7 protease; inhibition, % at 5 µM; 1.5% of 330,000 active; recombinant SENP7, Z-RLRGG-aminoluciferin luminescence, 40 min; AID 434973;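 active means inhibition above about 50% at the single test dose, limit read from the data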;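 further: plate controls were DMSO with enzyme for no effect and no enzyme buffer wells for full effect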
# Target sequence (Q9BQF6 706-1050 limits assumed): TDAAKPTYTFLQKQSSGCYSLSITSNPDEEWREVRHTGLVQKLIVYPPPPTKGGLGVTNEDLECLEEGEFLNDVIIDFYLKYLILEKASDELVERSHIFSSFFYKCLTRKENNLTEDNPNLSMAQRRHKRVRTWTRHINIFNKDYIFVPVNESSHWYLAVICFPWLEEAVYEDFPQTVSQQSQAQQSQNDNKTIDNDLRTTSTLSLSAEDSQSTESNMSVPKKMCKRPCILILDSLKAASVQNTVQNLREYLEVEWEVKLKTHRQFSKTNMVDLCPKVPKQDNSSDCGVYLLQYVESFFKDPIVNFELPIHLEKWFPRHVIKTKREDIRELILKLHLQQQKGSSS
# HSP90 inh confirm: confirmation of HSP90 inhibitors | rabbit reticulocyte lysate, luciferase refolding luminescence, 3 h | 64% of 2,300 active | inhibition, % at 5.9 µM | shares compounds with HSP90 inh; in the data active means inhibition above about 18%;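 further: 0% = vehicle wells and 100% = reference inhibitor wells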
# luciferase ctr: counter-screen for HSP90 inhibitors: inhibitors of firefly luciferase | shares compounds with HSP90 inh | purified native firefly luciferase, luminescence | inhibition, % at 5.9 µM | 48% of 2,300 active;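 active means inhibition above the mean inhibition of all tested sample wells plus 3 SD, cut at about 10% in these data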;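 further: 0% = DMSO with luciferase and 100% = wells lacking luciferase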
# Starred values were filed as active, the others as inactive; · = no result given; ! = a repeat was not active.
SMILES,SENP8 block-1,HSP90 inh,SENP8 block-2,SENP6 inh,SENP7 block,HSP90 inh confirm,luciferase ctr
COc1ccc(CCNC(=O)c2ccc3c(c2)N(Cc2ccc(F)cc2)CCS3)cc1OC,-429,-4,-10,-8,13,·,·
Cc1ccc(-c2noc(CCC(=O)NCc3ccco3)n2)cc1,6,24*,-6,-5,7,-2,-14
O=C(Nc1ccc(N2CCOCC2)cc1)c1cnsn1,22,71*,10,44,30,83*,76*
CC(C)c1ccc(NC(=O)c2csnn2)cc1,12,20*,12,46,42,33*,23*
Cn1c2ccccc2c(=O)c2ccc(C#Cc3ccc(N)cc3)cc21,-486,24*,7,-18,-5,31*,0
CCc1c(C)nc(N2CCN(c3ccc(F)cc3)CC2)[nH]c1=O,4,8,-3,16,-11,·,·
COC(=O)c1ccc(OC(=O)c2ccco2)cc1,13,2,-4,-7,2,·,·
Cc1[nH]n(-c2ccccc2)c(=O)c1C(C[N+](=O)[O-])c1ccc(F)cc1 (stereo not drawn),40,-1,-1,5,25,·,·
CCN(CC)c1ccc(/C=C2/C(=O)N(c3ccc([N+](=O)[O-])cc3)N=C2N2CCOCC2)cc1,·,2,4,10,3,·,·
Cc1c(/C(O)=C2/C(=O)C(=O)N(Cc3cccnc3)C2c2cccs2)cnn1-c1ccccc1 (stereo not drawn),-77,55*,-2,-7,-4,55*,53*
O=C(Cc1cccc(NC(=O)C2CCCN(C(=O)c3ccccc3)C2)c1)Nc1ccc(C(=O)N2CCOCC2)cc1 (stereo not drawn),17,·,·,·,·,·,·
O=C(NCCCN1CCCC1=O)c1cc(-c2cccnc2)nc2ccc(Cl)cc12,-57,28*,-3,-14,11,-3,-4
CCCc1ccc(OCc2ccc(C(=O)N3CCSCC3)o2)cc1,7,52*,6,-16,3,55*,8
N#Cc1cc[n+](CC(=O)c2ccc(NC(=O)c3ccccc3)cc2)cc1,-76,21*,-4,23,11,-1,-9
COc1ccccc1CN=C1Nc2ccccc2CS1,3,-4,24,46,31,·,·
O=C(COC(=O)c1cc([N+](=O)[O-])ccc1N1CCOCC1)Nc1cccc(F)c1,15,3,-13,-10,-17,·,·
N#C/C(=C/c1ccncc1)c1nc2ccccc2s1,-268,2,-4,-11,3,·,·
CCCCOC(=O)CSc1nc(N)c(C#N)c(-c2ccc(OC)cc2)c1C#N,-86,25*,-4,-5,7,5,-6
Cn1c(=O)nc2n(Cc3ccccc3)c3cccc(Cl)c3cc-2c1=O,-306,1,0,5,8,·,·
Cc1ccc(Nc2ccncc2S(N)(=O)=O)cc1,28,·,1,-18,-4,·,·
Nc1cc(-c2ccccc2)ccc1O,-126,24*!,-11,5,-12,80*,-18
CC(C)Oc1cccc(C(=O)NC(=S)Nc2ccccc2)c1,5,23*,11,46,16,20*,8
Cc1ccc(-n2[nH]c(C)c(C=Nc3ccc4[nH]c(=O)[nH]c4c3)c2=O)cc1,21,-4,-13,-36,-2,·,·
O=C1CC(c2ccc3c(c2)OCO3)Sc2nc3ccccc3n21 (stereo not drawn),0,47*,9,-2,-11,72*,69*
CCSc1nnc(NC(=O)COc2cccc3ccccc23)s1,7,-3,0,-6,1,·,·
SMILES,SENP8 block-1,HSP90 inh,SENP8 block-2,SENP6 inh,SENP7 block,HSP90 inh confirm,luciferase ctr
Nc1cccc2c1C(=O)N(C(=O)/C=C/c1ccc(F)cc1)C2=O,-461,28*,-2,10,1,12,-13
Cc1c(NC(C)c2ccccc2O)c(=O)n(-c2ccccc2)n1C (stereo not drawn),7,5,-7,-3,-3,·,·
O=[N+]([O-])c1ccc(O)c(N=Cc2sc3ccccc3c2O)c1,-108,21*,·,·,·,-2,-10
O=C(c1cccc2ccccc12)N1CCN(c2ccc([N+](=O)[O-])c(N3CCOCC3)c2)CC1,26,0,3,11,4,·,·
COc1ccc(S(=O)(=O)N2CCOCC2)cc1NC(=O)Cc1ccc(F)cc1,14,·,·,·,·,·,·
O=C(C(=O)c1cccnc1)c1cccnc1,13,20*,-2,-7,10,-2,-7
O=C(Nc1ccc2nc3n(c(=O)c2c1)CCCCC3)c1c(F)ccc([N+](=O)[O-])c1F,15,24*,-2,6,-2,6,3
COC(=O)c1ccc(-c2ccc(/C=N/NC(=O)CC3(C)OCCCO3)o2)cc1,-426,17*,4,6,-4,26*,0
C/C(=N\Nc1nc2c(s1)CCCC2)c1ccccc1,6,16*,5,-50,-3,·,·
CC(C)Oc1ccc(CCC(=O)NNC(=S)Nc2ccccc2)cc1,10,18*,1,-10,4,-6,-10
Cc1ccc(NCC(O)C(O)C(O)CO)c(N=Nc2ccccc2)c1C (stereo not drawn),10,24*,0,-3,-6,-17,-6
Cc1cc(C)c(C#N)c(SCc2nnc(-c3ccccc3)o2)n1,-14,67*,-8,-22,-5,58*,33*
O=C(Cc1c(O)c2ccccc2[nH]c1=O)NCc1ccccc1F,-9,-2,11,-15,2,·,·
Cc1ccccc1C(=O)Nc1nnc(SCC(=O)NCc2ccco2)s1,-5,18*,5,10,19,27*,15*
CC(C)c1ccccc1OCC(=O)NCC(c1cccs1)N1CCOCC1 (stereo not drawn),6,24*,4,-1,10,0,-5
O=[N+]([O-])c1cccc(-c2nnc(-c3ccccc3)o2)c1,8,-2,22,49,31,·,·
Cc1ccc2nc(SCC(=O)Nc3cc(C(F)(F)F)ccc3N3CCOCC3)[nH]c2c1,29,-1,-2,-12,-1,·,·
COc1ccc2cc(C3=CC(=O)CC(C)(C)C3=O)ccc2c1,28,·,·,·,·,·,·
CCNc1nc(NOC)nc(OCC#N)n1,15,-3,3,5,15,·,·
Cc1ccc2nc(NS(C)(=O)=O)sc2c1,13,0,-15,-9,-4,·,·
CC(=O)N1N=C(N)SC12CCCC2,2,-6,0,-10,-12,·,·
CCCc1ccc(OCc2ccc(C(=O)OC)o2)c(OC)c1,-18,24*,-2,-8,4,30*,-21
Cc1cccn2cc(-c3cc4ccccc4oc3=O)nc12,-456,7,23,22,23,·,·
CC(C)(C)NC(=O)/C(=C\c1ccc(Br)cc1)NC(=O)c1cccs1,7,0,4,-22,-19,·,·
COc1cccc(/C=N/Nc2ncccc2[N+](=O)[O-])c1OC,37,67*,95*,99*,98*,77*,70*
COc1cc(/C=N/Nc2ccc(Cl)c(C(=O)O)c2)ccc1OC(=O)c1ccco1,-72,32*,29,33,-3,71*,-18
